# Source: PubChem BioAssay (Tox21)
# Several values for one entry are separate records, joined by “and”; a condition that tells them apart may be missing. Equal entries are not always repeated. Records with an inconclusive call do not appear. Entries that show only a call come without a potency. A structure can be active in one record and inactive in another. Activity calls are given as the source filed them. Unless noted, calls come from the whole dose curve.
# How the values were obtained:
# [1] = Nuclear factor erythroid 2-related factor 2/antioxidant responsive element (Nrf2/ARE) small molecule agonists: qHTS cell viability counter screen in human keratinocytes (AID 1919968; active = well fitted curve in the direction sought with a large enough effect in the repeat runs; an effect the other way counts as inactive or inconclusive; note: nearly all actives have a fitted effect of over 55% in size; note: potency is the fitted concentration of half-maximal effect)
# Procedure, shortened: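 Viability counter-screen: KeratinoSens reporter cells, DMSO-delivered compounds, 23 h at 37 C, CellTiter-Fluor fluorescence.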
# [2] = Nuclear factor erythroid 2-related factor 2/antioxidant responsive element (Nrf2/ARE) small molecule agonists: luciferase reporter gene qHTS assay in human keratinocytes (AID 1919969); note: nearly all actives have a fitted effect of over 35% in size; note: potency is the fitted concentration of half-maximal effect
# [3] = molecular target: Gonadotropin-releasing hormone receptor (Homo sapiens) (UniProt P30968); test: Human gonadotropin-releasing hormone receptor (GnRHR) small molecule agonists, calcium flux assay in GnRHR-HEK293 cells (AID 1920063); note: nearly all actives have a fitted effect of over 35% in size; note: potency is the fitted concentration of half-maximal effect
# Procedure, shortened: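 Tox21-format agonist screen using human GnRHR-expressing HEK293 cells and a fluorescent calcium dye; kinetic 3-min fluorescence reading after compound addition, 15-point concentration series run in triplicate.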
# [4] = molecular target: KiSS-1 receptor (Homo sapiens) (UniProt Q969F8); test: Human kisspeptin (KISS1R) small molecule agonists, calcium flux assay in KISS1R-HEK293 cells (AID 1920064; active = well fitted curve in the direction sought with a large enough effect in the repeat runs; an effect the other way counts as inactive or inconclusive)
# Procedure, shortened: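 Intracellular calcium mobilization in KISS1R-HEK293 cells was recorded by fluorescence (Ex/Em 480/540) for 3 min following compound addition to cells pre-loaded 1 h with calcium dye.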
# [5] = G protein-coupled receptor (GPCR) small molecule agonists, calcium flux assay: HEK293 wild type cell line counter screen (AID 1920065)
# Procedure, shortened: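 In this agonist-mode screen, ATP is the positive control and DMSO the vehicle. Cells grow 18 h before a 1 h dye incubation at 37 C; signal is taken at Ex/Em 480/540 over 3 min.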
# [6] = p53 small molecule agonists, cell-based qHTS assay with human liver microsomes (AID 1963577)
# Procedure, shortened: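 Compounds act here after metabolic activation: human liver microsomes and NADPH, both at 0.5 mg/mL final, were co-added to p53RE-bla cells. Incubation ran 16 h at 37 C, followed by LiveBLAzer detection.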
# [7] = p53 small molecule agonists, cell-based qHTS assay with human liver microsomes: qHTS cell viability counter screen (AID 1963579); note: nearly all actives have a fitted effect of over 45% in size; note: potency is the fitted concentration of half-maximal effect
# Procedure, shortened: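 Cells carrying the p53 response-element beta-lactamase reporter are treated for 16 h at 37 C with test compounds in the presence of human liver microsomes and NADPH (both 0.5 mg/mL final); ATP-based CellTiter-Glo luminescence then reports viability.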
# [8] = p53 small molecule agonists, cell-based qHTS assay with rat liver microsomes: qHTS cell viability counter screen (AID 1963580); note: nearly all actives have a fitted effect of over 45% in size; note: potency is the fitted concentration of half-maximal effect
# Procedure, shortened: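 HCT-116 p53RE-bla, 4,000 cells/well, 5 h pre-incubation; cpd + rat liver microsomes 0.5 mg/mL + NADPH 0.5 mg/mL (final); 16 h, 37 C; CellTiter-Glo, 30 min RT; luminescence.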
# [9] = p53 small molecule agonists, cell-based qHTS assay: qHTS cell viability counter screen (AID 1963581); note: nearly all actives have a fitted effect of over 45% in size; note: potency is the fitted concentration of half-maximal effect
# Procedure, shortened: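 Compounds are pinned onto HCT-116 p53RE-bla cells and left 16 h at 37 C. Following the reporter FRET read, ATP is quantified by CellTiter-Glo luminescence after 30 min at room temperature.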
# [10] = p53 small molecule agonists, cell-based qHTS assay (AID 1963582; active = well fitted activation curve with a large enough effect in the signal ratio in the repeat runs, not every such curve was filed as active; the % refers to the signal ratio)
# Procedure, shortened: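 Agonist activity was scored from beta-lactamase FRET fluorescence in p53RE-bla cells treated 16 h at 37 C with compounds in DMSO, substrate incubation being 2 h at room temperature.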
# [11] = molecular target: 5-hydroxytryptamine receptor 2A (Homo sapiens) (UniProt P28223); test: 5-hydroxytryptamine receptor 2A (HTR2A) small molecule antagonists, cell-based qHTS assay (AID 1963586); note: nearly all actives have a fitted effect of over 45% in size; note: potency is the fitted concentration of half-maximal effect
# Procedure, shortened: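 Antagonist-mode intracellular calcium assay: DOI (4 nM) added after 5 min compound pre-incubation at room temperature to dye-loaded HTR2A-CHO cells. Fluorescence followed for 3 min, sampled every second.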
# [12] = molecular target: 5-hydroxytryptamine receptor 2A (Homo sapiens) (UniProt P28223); test: 5-hydroxytryptamine receptor 2A (HTR2A) small molecule agonists, cell-based qHTS assay (AID 1963587); note: nearly all actives have a fitted effect of over 30% in size; note: potency is the fitted concentration of half-maximal effect
# Procedure, shortened: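 Kinetic calcium-flux fluorescence (2 min, 1 sec intervals) after compound addition in agonist mode. HTR2A-CHO cells were cultured 18 h, then dye-loaded 1 h at 37 C.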
# [13] = molecular target: Muscarinic acetylcholine receptor M1 (Homo sapiens) (UniProt P11229); test: Cholinergic receptor muscarinic 1 (CHRM1) small molecule antagonists, cell-based qHTS assay (AID 1963588); note: nearly all actives have a fitted effect of over 40% in size; note: potency is the fitted concentration of half-maximal effect
# Procedure, shortened: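 CHRM1-CHO calcium-flux assay, antagonist mode. Cells were seeded 18 h, dye-loaded 1 h at 37 C and given compound for 5 min at RT, then acetylcholine was added at 50nM. FDSS fluorescence was read 3 min; 15 concentrations, three runs.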
# [14] = molecular target: Muscarinic acetylcholine receptor M1 (Homo sapiens) (UniProt P11229); test: Cholinergic receptor muscarinic 1 (CHRM1) small molecule agonists, cell-based qHTS assay (AID 1963589); note: nearly all actives have a fitted effect of over 35% in size
# Procedure, shortened: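 Stable CHRM1-CHO cells (human receptor) were incubated 18 h, dye-loaded for 1 h at 37 C and exposed to test compounds for agonist activity, with calcium-dependent fluorescence followed kinetically.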
# [15] = cAMP Responsive Elements (CRE) small molecule agonists, cell-based qHTS assay (AID 1963590)
# Procedure, shortened: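 FRET-based beta-lactamase readout (LiveBLAzer B/G, 2 h RT) quantified CRE activation in HEK 293T CRE-bla cells after 3 h treatment with DMSO-dissolved compounds.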
# [16] = cAMP Responsive Elements (CRE) small molecule antagonists, cell-based qHTS assay (AID 1963591; active = well fitted inhibition curve with a large enough effect in the signal ratio in the repeat runs, not every such curve was filed as active; the % refers to the signal ratio)
# Procedure, shortened: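 qHTS in CRE-bla HEK 293T cells: compound in DMSO, then 0.25 uM NKH477 (final), 3 h at 37 °C/5% CO2; beta-lactamase FRET read-out after 2 h substrate incubation.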
# [17] = molecular target: Beta-2 adrenergic receptor (Homo sapiens) (UniProt P07550); test: Adrenergic beta2 receptor (ADRB2) small molecule antagonists, cell-based qHTS assay (AID 1963592); note: series mostly up to about 92 µM; nearly all actives have a fitted effect of over 50% in size
# Procedure, shortened: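 Cells (CHO, stable ADRB2 overexpression) incubated 18-20hr at 37C; compounds added from DMSO; agonist mix (1nM isoproterenol, 100uM IBMX, 25uM Ro-20-1724) added; 0.5hr RT; d2-cAMP and anti-cAMP-cryptate added; 1hr RT; 665/615 nm read.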
# [18] = molecular target: D(2) dopamine receptor (Homo sapiens) (UniProt P14416); test: Dopamine D2 receptor (DRD2) small molecule agonists, cell-based qHTS assay (AID 1963594); note: nearly all actives have a fitted effect of over 35% in size
# Procedure, shortened: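 cAMP accumulation in DRD2-HEK293 cells measured by HTRF after 1 h detection; compounds added 10 min before NKH477 (200nM […]) forskolin-analogue stimulation, 30 min at room temperature, with Ro20-1724 present at 0.1 mM final.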
# [19] = molecular target: D(2) dopamine receptor (Homo sapiens) (UniProt P14416); test: Dopamine D2 receptor (DRD2) small molecule antagonists, cell-based qHTS assay (AID 1963595; active = well fitted inhibition curve with a large enough effect in the signal ratio in the repeat runs, with a control signal flat; the % refers to the signal ratio; note: potency is the fitted concentration of half-maximal effect)
# Procedure, shortened: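 In this cell-based antagonist screen, compounds act for 10 min at room temperature before a 30 min challenge with 12 nM quinpirole and 200 nM NKH477. cAMP is quantified by HTRF competition in DRD2-HEK293 cells containing 0.1 mM Ro20-1724.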
# [20] = p53 small molecule agonists, cell-based qHTS assay with rat liver microsomes (AID 1963578)
# Procedure, shortened: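 Read-out is beta-lactamase reporter fluorescence (LiveBLAzer, 2 h, room temperature, dark) in p53RE-bla cells treated 16 h at 37 C with compound, rat liver microsomes and NADPH, both 0.5 mg/mL final.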
# Chain of Gonadotropin-releasing hormone receptor (Homo sapiens) (P30968 whole entry, looked up): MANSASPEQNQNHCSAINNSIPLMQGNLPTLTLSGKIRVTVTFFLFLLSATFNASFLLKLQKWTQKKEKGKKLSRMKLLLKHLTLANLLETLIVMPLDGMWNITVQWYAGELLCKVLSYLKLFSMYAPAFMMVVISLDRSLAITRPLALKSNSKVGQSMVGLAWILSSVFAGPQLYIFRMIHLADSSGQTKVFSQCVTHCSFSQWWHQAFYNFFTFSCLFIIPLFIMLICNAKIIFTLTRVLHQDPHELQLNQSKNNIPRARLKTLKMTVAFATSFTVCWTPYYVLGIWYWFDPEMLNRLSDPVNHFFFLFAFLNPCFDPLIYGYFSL
# Chain of KiSS-1 receptor (Homo sapiens) (Q969F8 whole entry, looked up): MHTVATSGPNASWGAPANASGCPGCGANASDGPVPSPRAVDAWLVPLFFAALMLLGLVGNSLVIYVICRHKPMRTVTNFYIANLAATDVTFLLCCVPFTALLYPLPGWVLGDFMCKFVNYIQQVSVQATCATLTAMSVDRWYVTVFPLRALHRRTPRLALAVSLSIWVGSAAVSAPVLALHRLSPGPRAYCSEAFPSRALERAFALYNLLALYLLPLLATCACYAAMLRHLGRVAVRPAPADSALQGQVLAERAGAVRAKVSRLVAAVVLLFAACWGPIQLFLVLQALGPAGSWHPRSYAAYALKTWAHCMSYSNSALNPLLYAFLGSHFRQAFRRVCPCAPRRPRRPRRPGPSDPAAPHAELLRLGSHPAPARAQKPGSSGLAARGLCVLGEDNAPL
# Chain of Muscarinic acetylcholine receptor M1 (Homo sapiens) (P11229 whole entry, looked up): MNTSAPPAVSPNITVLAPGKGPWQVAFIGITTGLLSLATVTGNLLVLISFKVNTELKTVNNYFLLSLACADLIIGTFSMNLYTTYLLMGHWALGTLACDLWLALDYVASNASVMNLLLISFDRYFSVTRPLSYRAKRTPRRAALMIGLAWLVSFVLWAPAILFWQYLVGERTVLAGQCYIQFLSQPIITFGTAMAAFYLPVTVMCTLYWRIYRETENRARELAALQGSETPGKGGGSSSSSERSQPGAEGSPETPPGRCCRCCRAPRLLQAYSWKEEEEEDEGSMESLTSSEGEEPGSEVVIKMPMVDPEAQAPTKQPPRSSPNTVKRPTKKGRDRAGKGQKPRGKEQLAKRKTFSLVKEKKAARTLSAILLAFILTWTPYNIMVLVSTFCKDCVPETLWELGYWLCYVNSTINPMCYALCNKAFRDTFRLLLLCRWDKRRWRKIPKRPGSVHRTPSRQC
# Chain of D(2) dopamine receptor (Homo sapiens) (P14416 whole entry, looked up): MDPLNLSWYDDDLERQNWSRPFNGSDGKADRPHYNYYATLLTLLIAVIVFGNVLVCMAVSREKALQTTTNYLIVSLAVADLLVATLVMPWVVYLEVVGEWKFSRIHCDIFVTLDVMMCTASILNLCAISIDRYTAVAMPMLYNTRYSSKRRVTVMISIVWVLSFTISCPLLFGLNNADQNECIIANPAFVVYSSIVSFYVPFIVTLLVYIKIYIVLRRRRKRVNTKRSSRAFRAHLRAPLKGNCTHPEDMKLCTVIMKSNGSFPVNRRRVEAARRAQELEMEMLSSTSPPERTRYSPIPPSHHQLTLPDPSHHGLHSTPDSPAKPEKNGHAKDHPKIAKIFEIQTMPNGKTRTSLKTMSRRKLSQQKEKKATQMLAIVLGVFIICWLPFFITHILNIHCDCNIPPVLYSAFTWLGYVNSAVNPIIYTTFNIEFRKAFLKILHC
# Chain of Beta-2 adrenergic receptor (Homo sapiens) (P07550 whole entry, looked up): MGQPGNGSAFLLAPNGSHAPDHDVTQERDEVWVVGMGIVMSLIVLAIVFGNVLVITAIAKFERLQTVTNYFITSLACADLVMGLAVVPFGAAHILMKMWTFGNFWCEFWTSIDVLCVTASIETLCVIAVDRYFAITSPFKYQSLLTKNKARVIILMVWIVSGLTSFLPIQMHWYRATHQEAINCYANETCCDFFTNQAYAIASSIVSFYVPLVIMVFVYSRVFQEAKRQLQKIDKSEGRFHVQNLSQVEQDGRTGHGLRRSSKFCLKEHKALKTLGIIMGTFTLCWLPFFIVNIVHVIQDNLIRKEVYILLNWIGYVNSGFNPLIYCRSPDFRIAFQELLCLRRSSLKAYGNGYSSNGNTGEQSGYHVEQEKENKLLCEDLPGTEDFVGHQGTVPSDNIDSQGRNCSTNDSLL
# Chain of 5-hydroxytryptamine receptor 2A (Homo sapiens) (P28223 whole entry, looked up): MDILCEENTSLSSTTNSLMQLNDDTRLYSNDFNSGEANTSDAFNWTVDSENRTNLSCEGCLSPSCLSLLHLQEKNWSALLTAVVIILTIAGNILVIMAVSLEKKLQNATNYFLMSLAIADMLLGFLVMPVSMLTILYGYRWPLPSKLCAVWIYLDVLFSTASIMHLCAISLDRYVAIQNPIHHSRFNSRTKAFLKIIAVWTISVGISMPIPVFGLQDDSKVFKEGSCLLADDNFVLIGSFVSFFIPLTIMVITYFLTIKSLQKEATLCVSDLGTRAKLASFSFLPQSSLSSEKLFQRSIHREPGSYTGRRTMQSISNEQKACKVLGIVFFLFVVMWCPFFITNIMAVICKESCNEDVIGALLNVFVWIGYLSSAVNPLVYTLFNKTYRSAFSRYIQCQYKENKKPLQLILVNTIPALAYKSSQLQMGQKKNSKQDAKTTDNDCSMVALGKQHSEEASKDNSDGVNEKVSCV
Structure (SMILES),Potency [1],Potency [2],Potency [3],Potency [4],Potency [5],Potency [6],Potency [7],Potency [8],Potency [9],Potency [10],Potency [11],Potency [12],Potency [13],Potency [14],Potency [15],Potency [16],Potency [17],Potency [18],Potency [19],Potency [20]
CN(C)CCc1c[nH]c2cccc(OP(=O)(O)O)c12,inactive,inactive,inactive,inactive,inactive,inactive,inactive,inactive,inactive,inactive,0.0735 µM (active),0.0855 µM (active),inactive,inactive,inactive,inactive,inactive,inactive,inactive,
C=CCCl,inactive,inactive,inactive,inactive,inactive,inactive,,inactive,inactive,inactive,inactive,inactive,inactive,inactive,inactive,inactive,inactive,inactive,inactive,inactive
Cc1cc(Cl)ccc1OCCCC(=O)O,inactive,inactive,inactive,inactive,inactive,inactive,inactive,,inactive,,inactive,inactive,inactive,inactive,,,inactive,inactive,inactive,inactive
C/C=C/c1ccc2c(c1)OCO2,inactive,inactive,inactive,inactive,inactive,inactive,inactive,,inactive,inactive,,,,,inactive,inactive,inactive,inactive,inactive,inactive
CCCCCCCCCCCCCCCC[n+]1ccccc1,29.8 µM (active) [middle of 4 runs],inactive,25.7 µM (active) and 38.9 µM (active) and 17.1 µM (active),inactive,inactive,inactive,36.3 µM (active) and 40.2 µM (active) and inactive,,45.8 µM (active) and inactive,inactive,,,,,,,inactive,inactive,inactive and 60.3 µM (active),inactive
C=CC(=O)OC(C)(C)C,inactive,inactive,inactive,inactive,inactive,inactive,inactive,,inactive,inactive,inactive,,inactive,inactive,inactive,inactive,inactive,inactive,inactive,inactive
[O]=[Cr](=[O])([OH])[O][Cr](=[O])(=[O])[OH],30.9 µM (active) and 61 µM (active),inactive,inactive,inactive,inactive,inactive,40.7 µM (active),,18.4 µM (active),,inactive,inactive,inactive,inactive,inactive,,inactive,inactive,inactive,inactive
N#Cc1nn(-c2c(Cl)cc(C(F)(F)F)cc2Cl)c(N)c1S(=O)C(F)(F)F (stereo not drawn),61.5 µM (active),inactive,inactive,inactive,inactive,inactive,inactive,,inactive,,inactive,inactive,,inactive,,,inactive,,inactive,inactive
O=C(Nc1ccc(Br)cc1)c1cc(Br)cc(Br)c1O,6.09 µM (active) and 6.11 µM (active) and 7.5 µM (active),54.3 µM (active) and 10.9 µM (active) and 13.3 µM (active),inactive,inactive,inactive,inactive,,inactive,inactive and 3.97 µM (active),inactive,,,,,,inactive,inactive,,inactive,inactive
CCC[CH2][Sn]([Cl])([Cl])[CH2]CCC,1.23 µM (active) and 2.17 µM (active),492 nM (active) and 969 nM (active),inactive,inactive,inactive,inactive,,18.5 µM (active) and 45.8 µM (active),3.28 µM (active) and 4.08 µM (active),,inactive,inactive,inactive,inactive,,,inactive,inactive,inactive,inactive
NC(=O)CCl,inactive,61.1 µM (active),inactive,inactive,inactive,inactive,inactive,,inactive,inactive,inactive,inactive,inactive,,inactive,inactive,inactive,inactive,inactive,inactive
C=C1CC[C@@]2(O)[C@H]3Cc4ccc(O)c5c4[C@@]2(CCN3CC2CC2)[C@H]1O5,inactive,inactive,inactive,inactive,inactive,inactive,inactive,,inactive,inactive,inactive,inactive,,inactive,inactive,inactive,inactive,inactive,inactive,inactive
O=C(NC(=O)c1c(F)cccc1F)Nc1cc(Cl)c(OC(F)(F)C(F)C(F)(F)F)cc1Cl (stereo not drawn),inactive,inactive,inactive,inactive,inactive,inactive,inactive,,inactive,,inactive,inactive,,inactive,,inactive,,inactive,,inactive
CN(C)C(=S)SSC(=S)N(C)C,95.5 nM (active) and 137 nM (active) and 119 nM (active),inactive and 96.9 nM (active),inactive,inactive,inactive,inactive,inactive,,inactive,inactive,inactive,inactive and 27.5 µM (active),inactive,inactive,,,inactive,,inactive,inactive
CC(C)=CCN1CC[C@@]2(C)c3cc(O)ccc3C[C@@H]1[C@@H]2C,inactive,inactive,inactive,inactive,inactive,inactive,,inactive,inactive,inactive,inactive,inactive,9.28 µM (active),inactive,,inactive,inactive,,inactive,inactive
